Assay outcomes from PubChem BioAssay.
Most compounds without a hit are left out; they make up all but 3.9% or so of the library.
Casp6 inh = inhibitors of human caspase-6. inhibition, % at 12.5 µM. actives 0.53% (n = 350,000). purified caspase-6, Z-VEID-R110 cleavage fluorescence. P55212. AID 686996;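 active = mean inhibition across replicates at least about 35%, with every replicate also reaching that limit, limit read from the data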;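 note: 0% = median of neutral control wells and 100% = no fluorescence left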
Target sequence (P55212 24-179 limits assumed): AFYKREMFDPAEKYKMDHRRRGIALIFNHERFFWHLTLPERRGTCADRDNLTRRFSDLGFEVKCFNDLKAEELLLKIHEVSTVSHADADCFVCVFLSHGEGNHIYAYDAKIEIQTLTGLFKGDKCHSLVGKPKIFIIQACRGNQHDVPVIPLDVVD
Target sequence (P55212 194-293 limits assumed): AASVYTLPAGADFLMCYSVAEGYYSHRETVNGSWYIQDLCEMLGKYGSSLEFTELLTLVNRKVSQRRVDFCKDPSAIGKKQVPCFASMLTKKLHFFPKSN
ALR H2O2 inh = inhibitors of human sulfhydryl oxidase ALR; P55789; actives 3.8% (n = 290,000); purified ALR, DTT oxidation, H2O2 HRP-luminol luminescence; AID 485317; inhibition, % (concentration not given with the values);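 active = mean replicate inhibition above about 79%, with every replicate also reaching it, limit read from the data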
Target sequence (P55789 whole entry, looked up): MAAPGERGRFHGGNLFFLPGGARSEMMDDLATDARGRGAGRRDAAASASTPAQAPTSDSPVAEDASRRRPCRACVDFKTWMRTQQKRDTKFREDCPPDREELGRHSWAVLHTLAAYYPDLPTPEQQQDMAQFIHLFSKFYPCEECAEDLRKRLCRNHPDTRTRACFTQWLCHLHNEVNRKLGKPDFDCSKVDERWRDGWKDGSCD
CDK5 inh = CDK5/p35 (human) kinase inhibition. inhibition, % at 10 µM. Q00535+Q15078. actives 0.01% (n = 330,000). AID 488839. Recombinant CDK5/p35, ADP-Glo luminescence, 60 min;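 active = highest replicate inhibition of at least 50% and at least 75% of replicates reaching 50%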;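 note: plate controls were DMSO neutral control for no effect and GW8510 at 10 µM for full effect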
NSD2 inh = NSD2 (human) methyltransferase inhibition. O96028. NSD2 peptide methylation, AlphaScreen, 120 min. inhibition, % at 12.5 µM. actives 0.54% (n = 310,000). AID 743445; in the data active = inhibition above about 50%
SUMO Mot1 rescue = blocks SUMOylation pathway, rescuing yeast Mot1-301 growth; S. cerevisiae Mot1-301 growth rescue, ATP luminescence, 38.5C; percent above DMSO median, 100 means doubled; growth rescue, % at 18.8 µM; actives 1% (n = 320,000);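 active = every valid replicate shows activation above 250% relative to neutral control wells; inactive = the rest, any valid replicate at or below 250%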;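 note: OY570 slx delta 5 strain wells were the positive control but not used for scaling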
N-glyco inh = blocks N-linked glycosylation in D54 reporter cells; D54 ERlucT glycosylation luciferase reporter, 24 h; percent of 100 nM tunicamycin response; reporter increase, % at 12.5 µM; actives 0.23% (n = 360,000); AID 588692;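 active = mean luciferase reporter signal, scaled so untreated is 0 and the glycosylation-blocking control 100, at or above a set limit in every replicate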;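 note: luciferase carries N-glycosylation sites so blocking glycosylation raises the light; 0% = median of neutral control wells and 100% = median of 100 nM tunicamycin wells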
An asterisk follows results filed as active; . = no result shown.

SMILES	Casp6 inh	ALR H2O2 inh	CDK5 inh	NSD2 inh	SUMO Mot1 rescue	N-glyco inh
CC1(CCc2ccccc2)NC(=S)N(c2ccccc2)N1 (configuration not stated)	-1.1	98.7*	-1.7	-0.4	51.7	1.2
Oc1ccc(/C=N/NC(=S)Nc2cccnc2)c(O)c1O	49.4*	.	10.8	.	.	-0.1
O=C(C1CCCO1)N1CCN(C(=S)Nc2ccc(F)cc2)CC1 (configuration not stated)	-0.5	-31.2	-0.2	-1.7	.	-1.8
C[C@H](CO)N1C[C@H](C)[C@@H](CN(C)CC2CCCCC2)Oc2ccc(NS(=O)(=O)c3ccccc3)cc2C1=O	2.3	.	.	.	.	.
C[C@@H]1CCCCO[C@H](CN(C)S(=O)(=O)c2ccc(F)cc2)[C@@H](C)CN([C@@H](C)CO)C(=O)c2cc(NS(=O)(=O)c3ccc(Cl)cc3)ccc2O1	0.0	.	.	.	.	.
CCOc1cc(CNCc2ccccn2)cc(Cl)c1OC	3.8	-0.2	1.0	-8.1	15.6	1.3
COc1cc(NC2c3ccccc3C(=O)N2c2cc(C)ccn2)cc(OC)c1OC (configuration not stated)	-1.5	95.0*	-0.8	.	8.9	0.8
C#CCOc1ccc(CNC[C@H]2O[C@@H](n3ccc(N)nc3=O)[C@H](O)[C@@H]2O)cc1	39.0*	.	.	.	.	1.8
C=CCn1c(SCC(=O)c2ccc(O)c(O)c2)nnc1-c1cccc(C)c1	20.8	70.0	1.0	.	6.7	-4.7
Cc1cc(C)c2nc(C)cc(N/N=C/c3ccc(O)cc3)c2c1	9.8	99.4*	4.5	-0.3	-15.7	-21.5
COc1ccc(S(=O)(=O)N(C)C[C@H]2Oc3c(NC(=O)c4cc(C)nn4C)cccc3C(=O)N([C@@H](C)CO)C[C@H]2C)cc1	2.4	.	.	.	.	.
COc1cc(CNn2c(C)n[nH]c2=S)cc(Cl)c1OCc1ccc(F)cc1	.	-6.3	2.1	3.2	-7.6	0.5
Cc1[nH]c2ccccc2c1CCNC(=O)c1ccc2nccnc2c1	-1.0	.	0.8	3.7	-2.8	-2.8
Cc1cccc(C)c1Nc1c(-c2ccccn2)nc2ccccn12	2.4	94.1*	-5.6	23.9	-33.0	-1.7
COc1ccc2[nH]cc(C(=O)CCl)c2c1	0.3	.	0.5	-0.8	11.9	-16.4
COc1cc(C(=O)NCC2(c3ccccc3)CCCC2)cc(OC)c1OC	-4.1	2.5	0.5	-1.5	12.2	0.5
CCC(=O)Nc1cc(C(F)(F)F)ccc1N1CCOCC1	.	-2.3	-1.1	-0.2	-11.6	-1.3
CC1(C)C2(C#N)C(N)=NC3(OCCO3)C12C#N (configuration not stated)	.	99.8*	-1.2	-0.6	9.3	-0.3
Clc1ccccc1C1SCC2Nc3ccccc3CN21 (configuration not stated)	.	98.1*	-1.7	3.5	-0.6	-1.9
CC(=O)N1CC[n+]2c(-c3ccc(Cl)cc3)csc21	3.6	98.5*	2.8	-2.6	-23.9	3.8
COc1ccc(CNC(=O)c2cccnc2Sc2ccc(C)c(C)c2)cc1	.	.	-0.7	-1.6	-14.0	-3.7
CC(=O)c1ccc(S(=O)(=O)Nc2cccc(S(=O)(=O)NC3=NCCC3)c2)cc1	.	99.6*	-1.4	-1.4	24.1	2.3
O=C(Nc1ccccc1F)N[C@H]1CC[C@H](CCNC(=O)C2CCCC2)O[C@H]1CO	-4.3	.	.	.	.	.
C[C@@H]1CCCCO[C@H](CN(C)C(=O)NC2CCCCC2)[C@@H](C)CN([C@H](C)CO)C(=O)c2cc(NC(=O)CCCN(C)C)ccc2O1	0.7	.	.	.	.	.
CCOC(=O)c1sc(C)c2c(=O)n(Cc3ccc(Cl)cc3)c(C)nc12	.	-2.9	-1.2	0.1	-2.5	0.2
SMILES	Casp6 inh	ALR H2O2 inh	CDK5 inh	NSD2 inh	SUMO Mot1 rescue	N-glyco inh
COc1ccc(S(=O)(=O)N(C)C[C@H]2Oc3ccc(NC(=O)NC4CCCCC4)cc3C(=O)N([C@@H](C)CO)C[C@@H]2C)cc1	-2.1	.	.	.	.	.
O=C(CCl)Nc1cccc(S(=O)(=O)NC2=NCCC2)c1	3.2	-4.5	-0.9	-1.2	-5.0	60.2*
C[C@@H]1CN([C@@H](C)CO)C(=O)c2cccc(NC(=O)Nc3ccc(C(F)(F)F)cc3)c2O[C@@H]1CN(C)C(=O)Nc1ccc(C(F)(F)F)cc1	-2.8	.	.	.	.	.
Cc1noc(C)c1S(=O)(=O)Nc1ccc2c(c1)C(=O)N([C@@H](C)CO)C[C@@H](C)[C@@H](CN(C)S(=O)(=O)c1ccccc1)OCCCC[C@@H](C)O2	-3.7	.	.	.	.	.
CCOC(=O)c1c(C)[nH]c(C)c1C(=O)CSc1nc2ccccc2[nH]1	.	14.5	0.9	-3.3	452.6*	2.4
COc1cc(CNc2ccc(O)cc2)cc(Br)c1OCc1ccccc1	13.5	29.8	-5.6	8.0	-13.4	57.4*
CSc1ccc(Cl)c(C(=O)N(C)CC(=O)Nc2ccc(N3CCOCC3)cc2)c1	2.1	89.2*	-2.3	-7.6	8.0	-1.9
CC(=O)c1cccc(-c2ccc3c(=O)[nH]c(Nc4ccccc4)cc3c2)c1	94.7*	-117.1	0.0	.	28.4	-2.5
Cc1noc(C)c1S(=O)(=O)N(C)C[C@@H]1OCCCC[C@H](C)Oc2ccc(NS(C)(=O)=O)cc2C(=O)N([C@H](C)CO)C[C@@H]1C	-0.4	.	.	.	.	.
CCN(CCNC(=O)c1cccc(N2CCCC2=O)c1)c1ccccc1	.	98.4*	0.2	2.7	-11.6	2.6
CN(C)c1ccc(NC(=O)CCN2CCN(c3ccccn3)CC2)cc1	-2.0	99.0*	1.7	0.6	-1.4	-1.4
Cc1[nH]c2ccccc2c1C(C[N+](=O)[O-])c1cccc(O)c1 (configuration not stated)	.	98.0*	-0.5	5.3	129.4	-1.0
O=C(Nc1ccc(F)cc1)N1CCN(C(=O)C2CCCO2)CC1 (configuration not stated)	82.2*	-0.1	0.5	-0.2	1.5	2.6
CCC(=O)N1CC2(C1)CN(C(=O)NC1CCCC1)[C@H](CO)c1c2c2ccc(OC)cc2n1C	-0.5	.	.	.	.	.
O=C1CCCC2=C1C(c1ccc(O)c(O)c1)Nc1ccc3ccccc3c12 (configuration not stated)	9.5	98.4*	-0.4	21.0	-5.7	0.6
CCOc1ccc(Cc2n[nH]c(=S)n2N)cc1	.	96.3*	0.3	1.7	8.0	1.3
Cn1c(N)c(N=O)c(=O)n(C)c1=S	60.0*	.	-2.5	2.1	.	2.2
CCN1CCN(CCNC(=O)CCc2c(OC)nc3c(c(C)nn3-c3ccccc3)c2C)CC1	.	.	.	4.2	.	.
Cn1c(=O)[nH]c(NCCc2ccc(O)cc2)c([N+](=O)[O-])c1=O	0.7	80.7*	0.7	-1.2	8.1	1.4
COc1ccc(CN(C)C[C@H]2OCCCC[C@H](C)Oc3ccc(NC(=O)c4ccccc4)cc3C(=O)N([C@H](C)CO)C[C@H]2C)cc1	2.3	.	.	.	.	.
